Among all 310,000 compounds or so, about 3,600 (1.2%) were called active.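 Rule for the calls: active = ratio plate-corrected score three or more library SD toward inhibition, starting fluorescence score within five deviations; inactive = the rest.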 Only a selection was taken, and actives are over-represented in it overall.
biological target: Anoctamin-1 (Mus musculus) (UniProt Q8BHY3); assay: blockers of mouse ANO1 Ca-activated Cl channel – cell-based, HTS, primary screen (AID 588511); conditions: HEK293 TMEM16A/YFP iodide influx fluorescence, ionomycin; at 10 µM;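 for normalized B-score (activity score, 25-100; higher = stronger inhibition): score derived from kinetic fluorescence span divided by baseline fluorescence per well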
Sequence (Q8BHY3 whole entry, looked up): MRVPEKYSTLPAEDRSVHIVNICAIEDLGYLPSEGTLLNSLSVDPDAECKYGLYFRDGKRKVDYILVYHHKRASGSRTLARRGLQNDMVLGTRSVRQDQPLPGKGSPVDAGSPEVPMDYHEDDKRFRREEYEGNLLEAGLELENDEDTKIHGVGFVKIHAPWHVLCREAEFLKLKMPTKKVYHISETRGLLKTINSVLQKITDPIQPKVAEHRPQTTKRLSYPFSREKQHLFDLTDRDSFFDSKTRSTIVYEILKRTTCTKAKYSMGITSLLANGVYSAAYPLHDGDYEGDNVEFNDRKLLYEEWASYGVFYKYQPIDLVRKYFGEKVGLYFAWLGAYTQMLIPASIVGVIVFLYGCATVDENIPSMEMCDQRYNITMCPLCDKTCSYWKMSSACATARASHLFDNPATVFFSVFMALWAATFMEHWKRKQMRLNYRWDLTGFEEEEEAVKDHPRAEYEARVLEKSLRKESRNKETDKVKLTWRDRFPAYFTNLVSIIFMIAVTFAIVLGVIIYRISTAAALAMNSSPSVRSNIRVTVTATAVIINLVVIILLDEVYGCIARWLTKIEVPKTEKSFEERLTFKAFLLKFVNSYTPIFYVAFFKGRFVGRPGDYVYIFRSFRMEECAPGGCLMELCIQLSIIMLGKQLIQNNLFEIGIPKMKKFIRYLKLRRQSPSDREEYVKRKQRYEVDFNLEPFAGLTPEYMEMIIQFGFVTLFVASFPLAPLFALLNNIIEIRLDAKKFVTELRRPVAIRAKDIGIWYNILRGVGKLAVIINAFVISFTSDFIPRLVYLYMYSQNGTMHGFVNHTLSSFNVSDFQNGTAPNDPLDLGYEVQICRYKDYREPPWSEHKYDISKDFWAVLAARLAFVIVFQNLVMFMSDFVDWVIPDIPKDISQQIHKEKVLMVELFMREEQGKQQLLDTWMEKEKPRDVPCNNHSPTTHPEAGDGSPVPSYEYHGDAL

SMILES	normalized B-score (activity score, 25-100; higher = stronger inhibition)
CN(Cc1ccccc1)C(=O)CCc1ccccc1	inactive
O=C(NCCc1ccc(Cl)cc1)c1cccc(N2CCCC2=O)c1	inactive
O=C(Nc1cccc(Cl)c1)Nc1ccccc1NS(=O)(=O)c1cccs1	100 (active)
O=C(Nc1ccc(-c2ccc3nncn3n2)cc1)C1CCCCC1	inactive
C[C@H]1CCC(=O)N([C@H](CSc2ccccc2)Cc2ccccc2)CC1	25 (active)
COC(=O)C1=C(C)NC2=C(C(=O)c3ccccc32)C1c1ccc(-c2ccc(C(=O)O)cc2)o1 (centres undefined)	25 (active)
COc1ccc(CNC(=O)CN(Cc2ccccc2Cl)C(=O)c2csnn2)cc1	inactive
Cc1ccc(NC(=O)CN(C)CC(=O)Nc2cccc(F)c2)cc1[N+](=O)[O-]	100 (active)
Cc1ccc(NC(=O)C(C)c2cccc(C(=O)c3ccccc3)c2)cc1 (centres undefined)	100 (active)
CCCCSc1nnc2c(n1)OC=Nc1ccccc1-2	inactive
C=CCn1c(CNS(=O)(=O)c2ccc(Br)cc2)nnc1SC	inactive
CC1=NN(c2ccccc2)C(=O)C1C(=O)c1ccc([N+](=O)[O-])cc1 (centres undefined)	inactive
Cc1cc2c(cc1S(=O)(=O)CCC(=O)NCc1ccccc1)OCC(=O)N2	inactive
Cc1ccc(CNC(=O)c2ccc(CS(=O)Cc3cccc(Cl)c3)o2)cc1 (centres undefined)	inactive
NS(=O)(=O)c1ccc(N=Cc2ccc(Br)s2)cc1	inactive
Cc1cccc(-n2c(SCC(N)=O)nc3c(c2=O)C2(CCCCC2)Cc2ccccc2-3)c1	100 (active)
O=C(NC(=S)Nc1ncccn1)c1ccccc1Br	inactive
CCC(C)(C(=O)Nc1ccccc1C)N(C(=O)CNC(C)=O)c1ccc(C)cc1 (centres undefined)	inactive
C=C(C)c1cccc(C(C)(C)NC(=O)N2CCN(c3ncccn3)CC2)c1	inactive
CC(C)(C)C1CCC(C(=O)Nc2cccnc2)CC1 (centres undefined)	inactive
CSc1nc2nc3c(c(=O)n2[nH]1)CCC3	inactive
Cc1ccc(OCc2nc3ccccc3n2C)cc1	inactive
CCn1nccc1C(=O)Nc1ccc(Cl)c(Cl)c1	inactive
Cc1cc(/C=C2\SC(=O)N(C)C2=O)c(C)n1-c1cccc(C(=O)O)c1	inactive
O=C(Nc1nc2ccc([N+](=O)[O-])cc2s1)c1ccc(S(=O)(=O)N2CCCc3ccccc32)cc1	100 (active)
CC(=O)c1cccc(NC(=O)N2CCCC2C(=O)NCCC(C)C)c1 (centres undefined)	25 (active)

SMILES	normalized B-score (activity score, 25-100; higher = stronger inhibition)
Cc1ccc(C(=O)NNC(=O)C(C)Oc2ccc3ccccc3c2)o1 (centres undefined)	inactive
COc1ccc(Nc2nc(N)nc(CSC(=S)N3CCC(C)CC3)n2)cc1	inactive
CCc1nc(C)ccc1OCC(=O)N(CC)CC	inactive
COc1ccc(C(=O)NNC(=S)NC(=O)c2ccccc2)cc1	inactive
CCC(=O)c1ccc(OCC(=O)Nc2ccc3nc(C)sc3c2)cc1	inactive
O=c1c(-c2ccc3c(c2)OCCO3)c(C(F)(F)F)oc2cc(O)cc(O)c12	inactive
Cc1ccc2c(c1)N(CC(=O)N1CCCC(C)C1)C(=O)CO2 (centres undefined)	inactive
O=C1NC(c2ccccc2)=NC1(Nc1ccccn1)C(F)(F)F (centres undefined)	inactive
CCCOn1c(-n2nc(C)cc2C)nc2ccccc2c1=O	inactive
CC(C)(C)c1cc(NC(=O)NN2CCOCC2)nn1-c1c(Cl)cc(Cl)cc1Cl	inactive
COC(=O)c1ccc(COC(=O)C2CCN(S(=O)(=O)c3c(Cl)cccc3Cl)CC2)o1	inactive
O=C(Nc1ccc(C(=O)NCc2ccccc2Cl)cc1)C1=CSCCO1	inactive
O=C(c1ccc(=O)oc1)N1CCC(C(O)(c2ccccc2)c2ccccc2)CC1	inactive
CS(=O)(=O)N(CC(=O)N1CCN(c2ccc(F)cc2)CC1)C1CCCCC1	inactive
Cc1cc2cc3c(cc2nc1SCC(=O)Nc1c(C)cccc1C)CCC3	inactive
S=C(NCc1ccc(Cl)cc1)NC12CC3CC(CC(C3)C1)C2	100 (active)
CN(C)C(=O)CCC(=O)N1CCCCC1C(=O)Nc1ccc(Oc2ccccc2F)cc1 (centres undefined)	inactive
CCOC(=O)c1ccc(-n2c(CCC(=O)O)ccc2-c2ccccc2)cc1	inactive
O=C(CNCCC1=CCCCC1)Nc1ccccc1N1CCCCCC1	25 (active)
COc1cccc(-n2c(SCC(=O)NC3CCCCC3)nc3n[nH]c(C)c3c2=N)c1	inactive
COC(=O)c1ccc(OC(=O)c2nn(C)cc2Cl)c(OC)c1	inactive
CCC1CCCCN1C(=S)Nc1ccc(SC(F)F)cc1 (centres undefined)	inactive
CCc1cc2c(N3CCN(c4nnc(CC)s4)CC3)ncnc2s1	100 (active)
COc1ccc(NC(=O)CCS(=O)(=O)c2cc3c(cc2Cl)NC(=O)CO3)cc1OC	inactive
COc1ccc(NC(=O)C2CCN(S(=O)(=O)c3ccc4[nH]c(=O)oc4c3)CC2)c(OC)c1	inactive
CCOC(=O)[C@H]1[C@H]2COc3ccc(Cl)cc3[C@@H]2N2C(=O)c3cc(C)ccc3NC(=O)[C@@]12C	inactive

SMILES	normalized B-score (activity score, 25-100; higher = stronger inhibition)
O=c1[nH]c(SCc2ccccc2)nnc1-c1ccccc1	inactive
Cn1nnnc1SCC(=O)Nc1nc2ccccc2s1	inactive
CCCOc1ccccc1C1CC(=O)Nc2cc3c(cc21)OCO3 (centres undefined)	25 (active)
CS(=O)(=O)N(CC(=O)N1CCN(c2cccc(Cl)c2)CC1)c1ccccc1	inactive
CCCc1cc(C(=O)N2CCCC(CO)(CCCc3ccccc3)C2)n(C)n1 (centres undefined)	inactive
COC(C(=O)Nc1ccc(C(C)=O)cc1)c1ccccc1 (centres undefined)	inactive
COc1ccc(C(C#N)(CC(=O)O)c2cnccn2)cc1OC (centres undefined)	inactive
COc1cc(OC)c(S(=O)(=O)Nc2ccccc2C(=O)O)cc1S(=O)(=O)Nc1ccccc1C(=O)O	inactive
S=C(Nc1ccc(Br)cc1Cl)NC1CCN(Cc2ccccc2)CC1	inactive
Cc1ccc(CSc2nc(-c3ccccc3)c(C#N)c(=O)[nH]2)cc1	100 (active)
CCN1CCN(c2cc3nc(C)n(Cc4ccccc4)c(=O)c3cc2NC(=O)c2ccccc2F)CC1	inactive
Cc1ccc(C(=O)CSc2ccccc2C(=O)O)cc1	inactive
CC(=O)N/N=C(\C)c1ccc(Br)cc1Br	inactive
CCCCC(=O)NNC(=S)NC(=O)C(c1ccccc1)c1ccccc1	25 (active)
CCn1ccnc1CN(C)C(=O)c1cc(COc2ccc(-n3cncn3)cc2)on1	inactive
Cc1cccc(C)c1N1C(=O)CN(Cc2ccccc2)C1=S	inactive
Cc1ccsc1C(=O)N[C@@H](C)c1nnc2ccccn12	inactive
COC(=O)CNS(=O)(=O)c1ccc(OC)cc1	inactive
Cc1c(NS(=O)(=O)c2ccc(NC3CCCC3)c([N+](=O)[O-])c2)c(=O)n(-c2ccccc2)n1C	inactive
O=C(N/N=C/c1cccc2cccnc12)[C@H]1C[C@@H]1c1ccccc1	inactive
COc1ccc(CN(C)C(=O)CC(c2ccccc2)c2ccccc2)cc1	25 (active)
Cc1ccc(CN2CCN(Cc3ccc(OCCO)cc3)CC2CCO)o1 (centres undefined)	inactive
COc1ccc(/C=C2/SC(=O)N(CCCCCC(=O)Nc3ccccc3C(=O)O)C2=S)cc1	100 (active)
COc1cc(OC)cc(C(=O)NNC(=O)CNC(=O)c2ccc(Br)o2)c1	inactive
CCCc1cc(=S)n2c([nH]c3ccccc32)c1C#N	25 (active)
O=C(O)c1ccccc1NC(=O)c1ccccc1-c1ccccc1C(=O)O	inactive

SMILES	normalized B-score (activity score, 25-100; higher = stronger inhibition)
COc1ccc(C(=O)NC2CCCc3c2cnn3-c2cccc(C)c2C)c(OC)n1 (centres undefined)	100 (active)
COc1cc(CNCc2ccc(OC)c3ccccc23)cc(OC)c1OC	inactive
CC(OC(=O)c1ccc(-n2cnnn2)cc1)C(=O)NCc1ccccc1 (centres undefined)	inactive
C=CCNC(=O)C1CC2c3ccccc3C1c1ccccc12 (centres undefined)	inactive
Clc1ccc(-c2nnc(SCc3nc4ccccc4s3)o2)cc1	inactive
C=CCC1(CC=C)CCCN1C(=O)c1cc(COc2ccc(-n3cncn3)cc2)on1	100 (active)
CCN(CC)C(=O)CSC(Nc1cccc(F)c1)=C(C#N)C#N	inactive
Cc1ccc(NC(=O)CN2C(=O)NC(C)(c3ccc(Cl)cc3)C2=O)c(Br)c1 (centres undefined)	inactive
COc1cc(N2C(=O)CC3(CCCC3)CC2=O)cc(OC)c1OC	inactive
COc1cc(SC#N)ccc1N=Cc1c(C)[nH]n(-c2ccc(C)cc2)c1=O	inactive
COC(=O)c1ccccc1NC(=S)NC(=O)c1ccccc1F	inactive
N#CCSc1nc2c(c(=O)n1Cc1ccccc1)C1(CCCC1)Cc1ccccc1-2	inactive
CC(=O)N1CCc2cc(S(=O)(=O)NC3CCCCC3)ccc21	inactive
CN1OC(COC(=O)c2ccc(Cl)cc2)CC1c1ccccc1 (centres undefined)	100 (active)
CC1CCCCN1C(=O)Cn1c(=O)oc2cc(S(=O)(=O)N3CCCCC3)ccc21 (centres undefined)	inactive
O=C1NCCn2nc3ccccc3c21	inactive
O=C(OCC1O[C@@H](OC(=O)c2cc(O)c(O)c(O)c2)[C@@H](OC(=O)c2cc(O)c(O)c(O)c2)[C@@H](OC(=O)c2cc(O)c(O)c(O)c2)[C@@H]1OC(=O)c1cc(O)c(O)c(O)c1)c1cc(O)c(O)c(O)c1 (some centres undefined)	inactive
COc1ccc(N2CCN(C(=O)CNC(=O)c3ccc(Br)o3)CC2)cc1	inactive
CC(C)Nc1nc(N(c2ccccc2)c2ccccc2)nc(-n2ccnc2)n1	inactive
COc1ccc(-c2nnc(SCC(=O)c3ccc4c(c3)OCCO4)o2)cc1	inactive
COc1cccc(CNS(=O)(=O)c2ccc3c(c2)CC(C)N3C(=O)C2CCC2)c1 (centres undefined)	100 (active)
O=S(=O)(c1ccc(Br)cc1)c1nc(-c2ccccc2)oc1NCc1cccnc1	inactive
CSCCC(NS(=O)(=O)c1ccc(C)cc1)C(=O)N1CCCC1 (centres undefined)	inactive
O=C(CCCN1C(=O)/C(=C\c2ccccc2)SC1=S)Nc1ccccc1O	inactive
O=C(CC1C(=O)NCCN1CC(c1ccccc1)c1ccccc1)NCCc1cn[nH]c1 (centres undefined)	inactive
CC(=N\NC(=O)c1cc(Br)ccc1O)/C(=N/O)C(=O)Nc1ccccc1	25 (active)
